The AC50 is the concentration at which the activity in the assay is half-maximal.

Each structure is given as a SMILES string. Records with an inconclusive call do not appear. Active and inactive are the calls of the source. How the source made its calls, unless noted: active means hit-call score of the fitted dose curve at least 0.9, where 1 is the maximum; inactive means score below 0.9.

These results are taken from PubChem BioAssay (EPA / NIEHS).

The nature of experiment [1]: ATG_AP_2_CIS: Attagene CIS-FACTORIAL HepG2 Assay for human Activator Protein 2 (AP-2) (AID 2282932). The settings on record: HepG2 AP-2 cis-reporter, Attagene transcription factor profiling; actives raise or lower the signal. The essentials: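 Transiently transfected HepG2 cells are exposed to chemical for 24 h. Reporter transcripts are then measured as fluorescence following RT-PCR and capillary separation, and gain- or loss-of-signal is fitted relative to DMSO.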

The target of experiment [2] is Transcription factor E2F1 (Homo sapiens) (UniProt Q01094). Put plainly: ATG_E2F_CIS: Attagene CIS-FACTORIAL HepG2 Assay for human E2F Transcription Factor 1 (AID 2282935). The settings on record: HepG2 Attagene cis-reporter, E2F reporter RNA transcripts; actives raise or lower the signal. The essentials:
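Fluorescent RT-PCR products, digested with HpaI for 2 h at 37 C, are separated by capillary electrophoresis. Source RNA comes from transfected HepG2 cultures treated for 24 h.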

A short description of experiment [3]: ATG_M_61_CIS: Attagene CIS-FACTORIAL HepG2 Assay for M61 Transcription Factor (Internal Marker) (AID 2282937). The conditions noted are these: HepG2 Attagene CIS-FACTORIAL M61 internal marker reporter; actives raise or lower the signal. The essentials: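 Using transiently transfected HepG2 liver cells, reporter transcript levels were assessed 24 h post-dosing by RT-PCR and capillary electrophoresis. Changes in either direction were fitted relative to DMSO controls.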

The nature of experiment [4]: ATG_Ets_CIS: Attagene CIS-FACTORIAL HepG2 Assay for human Erythroblast Transformation Specific (ETS) (AID 2282941). The settings on record: HepG2 ETS cis-reporter transcription, actives raise or lower the signal. An outline of the steps: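 Multiplexed reporter transcript profiling: HepG2, 24 h treatment, total RNA to cDNA, PCR, 6-FAM labelling, HpaI cut, capillary electrophoresis. Gain- or loss-of-signal fitted against DMSO.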

In experiment [5] the target is Hepatocyte nuclear factor 3-beta (Homo sapiens) (UniProt Q9Y261). In words: ATG_FoxA2_CIS: Attagene CIS-FACTORIAL HepG2 Assay for human Forkhead box A2 (FOXA2) (AID 2282942). The conditions noted are these: HepG2 cis-reporter transcription factor activity, 24 h; actives raise or lower the signal. An outline of the steps: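 Fluorescence signal of reporter cDNA fragments, separated by capillary electrophoresis, reflects endogenous transcription factor activity in transfected HepG2 after 24 h. Both increases and decreases fitted against DMSO.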
Chain of Hepatocyte nuclear factor 3-beta (Homo sapiens) (Q9Y261 whole entry, looked up, the tested form may be a part): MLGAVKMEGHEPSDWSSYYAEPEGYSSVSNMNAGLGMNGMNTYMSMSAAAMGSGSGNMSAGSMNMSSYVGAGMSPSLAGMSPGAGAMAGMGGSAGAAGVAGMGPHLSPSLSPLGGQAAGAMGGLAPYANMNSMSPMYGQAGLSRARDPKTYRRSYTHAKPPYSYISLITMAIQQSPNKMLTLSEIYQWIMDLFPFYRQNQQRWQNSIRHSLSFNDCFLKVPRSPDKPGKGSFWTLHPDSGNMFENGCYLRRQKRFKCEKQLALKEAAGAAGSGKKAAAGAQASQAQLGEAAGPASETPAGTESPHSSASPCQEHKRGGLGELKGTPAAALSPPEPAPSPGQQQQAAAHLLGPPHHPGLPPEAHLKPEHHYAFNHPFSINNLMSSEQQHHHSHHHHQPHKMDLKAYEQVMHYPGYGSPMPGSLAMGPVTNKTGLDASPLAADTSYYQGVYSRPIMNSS

Experiment [6] deals with Hypoxia-inducible factor 1-alpha (Homo sapiens) (UniProt Q16665). In words: ATG_HIF1a_CIS: Attagene CIS-FACTORIAL HepG2 Assay for human Hypoxia Inducible Factor 1 (HIF1A) (AID 2282951). The conditions noted are these: HepG2 Attagene cis-factorial HIF1a reporter transcription; actives raise or lower the signal. The essentials: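 Endogenous-TF cis reporter readout, human HepG2 cells, 24 h incubation; mRNA detected via RT-PCR and capillary electrophoresis fluorescence; DMSO-normalised bidirectional fitting.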
Chain of Hypoxia-inducible factor 1-alpha (Homo sapiens) (Q16665 whole entry, looked up): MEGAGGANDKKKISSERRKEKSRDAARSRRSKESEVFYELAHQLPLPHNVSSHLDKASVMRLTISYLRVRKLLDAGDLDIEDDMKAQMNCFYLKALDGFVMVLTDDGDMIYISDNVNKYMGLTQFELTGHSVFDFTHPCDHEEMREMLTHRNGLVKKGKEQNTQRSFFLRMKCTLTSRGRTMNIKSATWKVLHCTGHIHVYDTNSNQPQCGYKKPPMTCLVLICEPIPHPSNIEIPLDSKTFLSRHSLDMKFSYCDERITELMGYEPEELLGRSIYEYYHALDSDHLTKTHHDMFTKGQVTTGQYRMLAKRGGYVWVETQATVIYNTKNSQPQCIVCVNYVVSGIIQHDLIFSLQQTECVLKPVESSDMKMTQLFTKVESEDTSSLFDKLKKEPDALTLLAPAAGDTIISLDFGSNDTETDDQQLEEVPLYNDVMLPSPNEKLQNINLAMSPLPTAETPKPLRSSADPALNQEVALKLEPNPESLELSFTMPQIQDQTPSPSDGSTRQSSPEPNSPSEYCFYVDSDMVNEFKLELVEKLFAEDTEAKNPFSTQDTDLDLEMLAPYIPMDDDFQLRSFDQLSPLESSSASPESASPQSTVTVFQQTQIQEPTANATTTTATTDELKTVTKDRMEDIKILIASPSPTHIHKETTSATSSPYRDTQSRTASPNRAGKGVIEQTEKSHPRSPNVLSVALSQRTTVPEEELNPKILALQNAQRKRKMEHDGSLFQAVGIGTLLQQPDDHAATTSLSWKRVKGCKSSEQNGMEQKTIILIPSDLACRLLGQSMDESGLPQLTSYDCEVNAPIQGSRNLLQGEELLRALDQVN

The nature of experiment [7]: ATG_RORE_CIS: Attagene CIS-FACTORIAL HepG2 Assay for human RAR-related Orphan Receptor Element (RORE) (AID 2282959). The settings on record: HepG2 Attagene cis-factorial RORE reporter, mRNA; actives raise or lower the signal. The essentials: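 Measured here: transcript induction of a cis-regulated reporter in HepG2 cells transiently transfected via FuGene 6. After 24 h, RNA was processed by RT-PCR and fluorescent capillary electrophoresis; DMSO defined baseline activity.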

Experiment [8] in a line: ATG_TGFb_CIS: Attagene CIS-FACTORIAL HepG2 Assay for human Transforming Growth Factor (TGF) (AID 2282967). The settings on record: HepG2 Attagene CIS TGFb reporter, mRNA transcription; actives raise or lower the signal. The essentials: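 Readout: fluorescently labeled reporter cDNA fragments resolved by capillary electrophoresis after RT-PCR. Transfected HepG2 cells dosed for 24 h; endogenous TF activity at TGFB1-linked cis element; gain or loss fitted relative to DMSO.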

Experiment [9] is described as follows: ATG_VDRE_CIS: Attagene CIS-FACTORIAL HepG2 Assay for human Vitamin D Receptor Element (VDRE) (AID 2282968). The conditions noted are these: HepG2 VDRE cis-reporter transcription, actives raise or lower the signal. The essentials: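 Measures endogenous factor activity through cis-element-driven reporter transcripts in transiently transfected HepG2. Cells are treated 24 h; reporter mRNA is quantified by RT-PCR and capillary electrophoresis; fitting is bidirectional.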

Experiment [10] concerns the target X-box-binding protein 1 (Homo sapiens) (UniProt P17861). In words: ATG_Xbp1_CIS: Attagene CIS-FACTORIAL HepG2 Assay for human X-box Binding Protein 1 (XBP1) (AID 2282972). The settings on record: HepG2 XBP1 cis-element reporter, Attagene multiplex; actives raise or lower the signal. The essentials: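 Human hepatoma HepG2, cis-element reporter system, 24 h treatment; mRNA quantified by RT-PCR/CE fluorescence; fit relative to DMSO.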

In experiment [11] the target is Transcriptional activator Myb (Homo sapiens) (UniProt P10242). Put plainly: ATG_Myb_CIS: Attagene CIS-FACTORIAL HepG2 Assay for human Myeloblastosis (Myb) Proto-Oncogene Transcription Factor (AID 2282986). The settings on record: HepG2 Attagene CIS-FACTORIAL Myb reporter transcription; actives raise or lower the signal. The essentials:
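Multiplexed cis-reporter system in HepG2: transient transfection, 24 h treatment, mRNA readout by RT-PCR and capillary electrophoresis. Both increases and decreases are scored versus DMSO negative control.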

Experiment [12] deals with Nuclear respiratory factor 1 (Homo sapiens) (UniProt Q16656). Put plainly: ATG_NRF1_CIS: Attagene CIS-FACTORIAL HepG2 Assay for human Nuclear Respiratory Factor 1 (NRF1) Orphan Gene (AID 2282987). The conditions noted are these: HepG2 NRF1 cis-element reporter, Attagene multiplex; actives raise or lower the signal. The essentials:
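Endogenous factor activity was captured via cis-element-driven reporter transcripts in HepG2 cells. Following 24 h chemical treatment, transcripts were quantified by RT-PCR and capillary electrophoresis.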

Experiment [13] can be described thus: ATG_NFI_CIS: Attagene CIS-FACTORIAL HepG2 Assay for human Nuclear Factor I (NFI) (AID 2282989). The settings on record: HepG2 cis-regulatory reporter, NFI response element transcription; actives raise or lower the signal. The essentials:
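Read-out: reporter mRNA via RT-PCR plus capillary electrophoresis with fluorescence detection. Transiently transfected HepG2 (endogenous TF activity on cis promoters), 24 h compound exposure; gain or loss of signal fitted against DMSO.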

Experiment [14] concerns the target Myc proto-oncogene protein (Homo sapiens) (UniProt P01106). In words: ATG_Myc_CIS: Attagene CIS-FACTORIAL HepG2 Assay for human Myelocytomatosis (Myc) Proto-Oncogene Transcription Factor (AID 2282990). The settings on record: HepG2, Attagene cis-reporter transcription factor activity; actives raise or lower the signal. The essentials:
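After 24 h chemical treatment of HepG2 cells carrying multiplexed cis-regulated reporter constructs, reporter transcripts quantified by RT-PCR and capillary electrophoresis of fluorescent fragments. Gain or loss fitted against DMSO baseline.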

Experiment [15] concerns the target Cellular tumor antigen p53 (Homo sapiens) (UniProt P04637). In words: ATG_p53_CIS: Attagene CIS-FACTORIAL HepG2 Assay for human p53 Transcription Factor (AID 2282994). The conditions noted are these: HepG2 p53 cis-element reporter, Attagene mRNA; actives raise or lower the signal. The essentials: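 Transiently transfected HepG2 (multiple cis reporter transcription units); exposure 24 h; reporter RNA via RT-PCR, 6-FAM extension, 2 h HpaI digest at 37 C, CE detection; DMSO baseline.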

Experiment [16] is described as follows: ATG_XTT_Cytotoxicity: Cytotoxicity Assessment in the Attagene TRANS-FACTORIAL HepG2 Assay (AID 2283584; active means hit-call score of the fitted dose curve at least 0.9, where 1 is the maximum). An outline of the steps:
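HepG2 cells transiently transfected with GAL4-UAS multiple reporter units, dosed 24 h; cytotoxicity read by XTT as loss of signal versus DMSO baseline.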

For experiment [17], the target named is Cellular tumor antigen p53 (Homo sapiens) (UniProt P04637). Put plainly: TOX21_p53_BLA_p2_ratio: Tox21 HCT-116 p53 Agonism Beta-lactamase Assay, Ratio, Phase 2 (AID 2283592; active means hit-call score of the fitted dose curve at least 0.9, where 1 is the maximum). An outline of the steps:
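First, HCT116 reporter cells settle for 5 h at 37C. Next, DMSO compound solutions are pinned in (217-fold dilution) and left 16 h. Finally, CCF4-AM substrate is loaded 2 h at room temperature and the 460/530 nm ratio read.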

Experiment [18] is described as follows: ATG_FoxO_CIS: Attagene CIS-FACTORIAL HepG2 Assay for human Forkhead box O (FoxO) (AID 2282943). The settings on record: HepG2 Attagene cis-reporter, FoxO element, mRNA; actives raise or lower the signal. An outline of the steps:
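Endogenous transcription factor activity read from multiplexed cis-promoter reporter transcripts in transiently transfected HepG2, 24 h after dosing. Reporter RNA measured via RT-PCR plus capillary electrophoresis of FAM-labeled products; gain or loss relative to DMSO.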

The target in experiment [19] is Nuclear receptor subfamily 1 group I member 2 (Homo sapiens) (UniProt O75469). Put plainly: ATG_PXR_TRANS: Attagene TRANS-FACTORIAL HepG2 Assay for human Pregnane X Receptor (PXR) (AID 2283008; active means hit-call score of the fitted dose curve at least 0.9, where 1 is the maximum). An outline of the steps: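 Transient HepG2 transfectants carrying multiplexed reporter transcription units; PXR activity read through a Gal4 chimera. 24 h exposure. RT-PCR/CE fluorescence; upward curve fit referenced to DMSO.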
Chain of Nuclear receptor subfamily 1 group I member 2 (Homo sapiens) (O75469 whole entry, looked up, the tested form may be a part): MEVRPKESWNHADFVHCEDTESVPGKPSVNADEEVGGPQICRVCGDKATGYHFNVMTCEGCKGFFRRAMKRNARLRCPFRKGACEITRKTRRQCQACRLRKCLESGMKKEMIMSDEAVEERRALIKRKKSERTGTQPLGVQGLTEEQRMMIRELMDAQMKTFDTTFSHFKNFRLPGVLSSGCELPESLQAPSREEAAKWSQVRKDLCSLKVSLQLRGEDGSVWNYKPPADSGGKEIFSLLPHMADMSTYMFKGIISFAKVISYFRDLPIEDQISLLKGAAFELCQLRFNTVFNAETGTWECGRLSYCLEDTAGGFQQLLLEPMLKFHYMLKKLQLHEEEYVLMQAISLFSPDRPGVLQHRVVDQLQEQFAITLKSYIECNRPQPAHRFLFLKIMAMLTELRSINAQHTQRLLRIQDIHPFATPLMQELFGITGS

Experiment [20] in a line: ATG_EGR_CIS: Attagene CIS-FACTORIAL HepG2 Assay for human Early Growth Response 1 (EGR1) (AID 2282938). The conditions noted are these: HepG2 Attagene CIS-FACTORIAL EGR reporter mRNA; actives raise or lower the signal. The essentials: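 Fluorescent capillary-electrophoresis signal of reporter cDNA fragments serves as read-out. HepG2 cells bear transiently transfected cis-promoter reporter units and are exposed 24 h; gain- or loss-of-signal is fitted against DMSO.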

Chain of Cellular tumor antigen p53 (Homo sapiens) (P04637 whole entry, looked up): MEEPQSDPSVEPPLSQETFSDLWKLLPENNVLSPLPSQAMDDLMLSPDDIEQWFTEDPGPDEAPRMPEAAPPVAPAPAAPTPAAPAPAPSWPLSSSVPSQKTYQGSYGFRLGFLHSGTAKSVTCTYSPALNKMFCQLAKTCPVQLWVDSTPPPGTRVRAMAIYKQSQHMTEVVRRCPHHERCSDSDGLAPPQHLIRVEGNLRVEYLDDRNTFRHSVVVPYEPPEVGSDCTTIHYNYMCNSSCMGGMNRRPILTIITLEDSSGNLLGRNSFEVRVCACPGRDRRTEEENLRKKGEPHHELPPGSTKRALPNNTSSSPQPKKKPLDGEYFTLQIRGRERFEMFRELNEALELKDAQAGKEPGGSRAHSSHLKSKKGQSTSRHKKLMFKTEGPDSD
Chain of Transcriptional activator Myb (Homo sapiens) (P10242 whole entry, looked up): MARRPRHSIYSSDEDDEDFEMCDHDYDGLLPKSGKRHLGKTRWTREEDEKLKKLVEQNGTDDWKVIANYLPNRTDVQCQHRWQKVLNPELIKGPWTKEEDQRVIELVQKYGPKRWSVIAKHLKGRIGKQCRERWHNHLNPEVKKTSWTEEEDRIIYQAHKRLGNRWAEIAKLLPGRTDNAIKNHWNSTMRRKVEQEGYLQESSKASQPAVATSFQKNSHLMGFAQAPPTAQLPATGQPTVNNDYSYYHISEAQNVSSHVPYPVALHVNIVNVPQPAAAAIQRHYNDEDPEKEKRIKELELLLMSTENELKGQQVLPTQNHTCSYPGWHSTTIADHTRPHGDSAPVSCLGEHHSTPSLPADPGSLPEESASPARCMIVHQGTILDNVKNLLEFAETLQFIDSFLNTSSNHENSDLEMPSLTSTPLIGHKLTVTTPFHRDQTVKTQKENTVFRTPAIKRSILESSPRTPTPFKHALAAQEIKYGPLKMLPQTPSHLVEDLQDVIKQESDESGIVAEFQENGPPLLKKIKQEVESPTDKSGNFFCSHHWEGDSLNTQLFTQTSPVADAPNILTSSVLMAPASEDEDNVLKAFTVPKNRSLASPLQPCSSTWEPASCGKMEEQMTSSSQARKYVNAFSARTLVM
Chain of X-box-binding protein 1 (Homo sapiens) (P17861 whole entry, looked up): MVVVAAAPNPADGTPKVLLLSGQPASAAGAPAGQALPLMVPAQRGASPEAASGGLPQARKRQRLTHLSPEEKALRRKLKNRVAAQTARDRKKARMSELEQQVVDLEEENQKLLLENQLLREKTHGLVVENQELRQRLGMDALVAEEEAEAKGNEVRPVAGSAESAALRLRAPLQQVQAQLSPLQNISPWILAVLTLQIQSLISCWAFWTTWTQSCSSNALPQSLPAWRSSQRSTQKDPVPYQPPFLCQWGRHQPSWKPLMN
Chain of Nuclear respiratory factor 1 (Homo sapiens) (Q16656 whole entry, looked up): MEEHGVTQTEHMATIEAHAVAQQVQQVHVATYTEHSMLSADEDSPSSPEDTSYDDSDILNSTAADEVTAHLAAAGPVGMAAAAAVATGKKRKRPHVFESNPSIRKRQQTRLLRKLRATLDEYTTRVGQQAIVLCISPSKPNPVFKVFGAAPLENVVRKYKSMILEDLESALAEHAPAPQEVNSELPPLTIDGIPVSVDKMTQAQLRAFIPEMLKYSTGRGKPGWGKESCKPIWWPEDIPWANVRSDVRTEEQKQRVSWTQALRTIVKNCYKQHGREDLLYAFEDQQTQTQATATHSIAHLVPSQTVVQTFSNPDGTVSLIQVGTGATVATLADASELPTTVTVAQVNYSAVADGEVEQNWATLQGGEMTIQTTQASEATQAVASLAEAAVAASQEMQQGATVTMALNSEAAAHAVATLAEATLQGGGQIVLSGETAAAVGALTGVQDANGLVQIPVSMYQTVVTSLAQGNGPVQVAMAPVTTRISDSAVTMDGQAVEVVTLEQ
Chain of Transcription factor E2F1 (Homo sapiens) (Q01094 whole entry, looked up): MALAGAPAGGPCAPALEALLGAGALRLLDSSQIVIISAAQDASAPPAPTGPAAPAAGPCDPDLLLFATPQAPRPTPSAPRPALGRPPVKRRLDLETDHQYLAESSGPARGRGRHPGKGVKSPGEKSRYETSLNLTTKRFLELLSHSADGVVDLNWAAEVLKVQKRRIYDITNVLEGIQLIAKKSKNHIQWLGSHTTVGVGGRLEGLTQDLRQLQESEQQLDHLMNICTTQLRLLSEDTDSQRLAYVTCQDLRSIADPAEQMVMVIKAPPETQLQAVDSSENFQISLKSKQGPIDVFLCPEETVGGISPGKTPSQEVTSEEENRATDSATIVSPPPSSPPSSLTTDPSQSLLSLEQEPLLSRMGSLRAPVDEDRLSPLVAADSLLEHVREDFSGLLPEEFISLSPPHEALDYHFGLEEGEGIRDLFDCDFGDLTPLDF
Chain of Myc proto-oncogene protein (Homo sapiens) (P01106 whole entry, looked up, the tested form may be a part): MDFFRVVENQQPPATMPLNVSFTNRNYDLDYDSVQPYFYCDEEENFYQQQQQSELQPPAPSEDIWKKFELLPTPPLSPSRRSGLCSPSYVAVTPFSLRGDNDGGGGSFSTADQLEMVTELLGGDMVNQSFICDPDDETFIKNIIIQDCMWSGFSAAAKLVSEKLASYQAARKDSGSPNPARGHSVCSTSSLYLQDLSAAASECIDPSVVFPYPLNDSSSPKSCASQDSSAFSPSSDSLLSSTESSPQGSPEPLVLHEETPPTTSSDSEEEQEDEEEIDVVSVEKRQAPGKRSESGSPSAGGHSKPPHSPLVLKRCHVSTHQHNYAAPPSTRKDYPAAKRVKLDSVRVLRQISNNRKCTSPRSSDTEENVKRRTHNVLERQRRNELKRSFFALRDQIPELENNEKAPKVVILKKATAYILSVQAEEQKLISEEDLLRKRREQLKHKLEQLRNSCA

On to `CCCCCCCCCC/C=C/C1CC(=O)OC1=O` (stereo unspecified), for which the compound was classed as inactive in experiment [1], in experiment [2], in experiment [3], in experiment [4], in experiment [5] and in [6]. Besides, the compound was classed as inactive in experiment [7], in [9], in experiment [10], in [11], in experiment [12] and in experiment [13]. The result in experiment [14], in experiment [15], in [16] and in [17] was inactive. For the same compound, in experiment [8], the AC50 was 100 µM (active).

Turning to `COC(OC)C(C)c1ccccc1` (stereo unspecified), the outcome in experiment [2], in experiment [3], in experiment [5], in experiment [18], in [6] and in experiment [7] was inactive. Moreover, the compound was called inactive in experiment [8], in experiment [9], in experiment [11], in experiment [12], in experiment [13] and in experiment [14]. The compound was classed as inactive in experiment [15], in [19], in experiment [16] and in [17].

As to `CCCCCC1CCCC(=O)O1` (stereo unspecified), the compound was called inactive in experiment [2], in [20], in experiment [5], in experiment [18], in experiment [6] and in experiment [7]. The result in experiment [8], in experiment [9], in experiment [11], in experiment [12], in experiment [13] and in [14] was inactive. The result in [15], in [19], in [16] and in [17] was inactive.

Consider `O=S(=O)(O)c1cccc2ccccc12`, for which the result in experiment [1], in experiment [3], in experiment [5], in experiment [6], in experiment [7] and in experiment [8] was inactive. Further, the compound was called inactive in [10], in experiment [11], in experiment [12], in [13], in experiment [14] and in experiment [15]. For the same compound, in experiment [19], the result was inactive.

As to `CC(=O)c1nccs1`, the result in [2], in experiment [3], in [20], in [4], in experiment [5] and in experiment [18] was inactive. The compound was classed as inactive in [6], in experiment [7], in experiment [8], in experiment [9], in [11] and in experiment [12]. Further, the result in experiment [13], in experiment [14], in [15], in experiment [16] and in experiment [17] was inactive.

For the compound `O=[N+]([O-])c1ccccc1C(F)(F)F`, the compound was classed as inactive in experiment [2], in [3], in [5], in experiment [18], in experiment [7] and in experiment [8]. The outcome in experiment [9], in [10], in experiment [11], in experiment [12], in experiment [13] and in experiment [14] was inactive. The compound was called inactive in [15], in experiment [19], in experiment [16] and in experiment [17]. The AC50 in [6] is 48.9 µM (active).

Take `O=C(CC(C(=O)OC1CCCCC1)S(=O)(=O)O)OC1CCCCC1` (stereo unspecified): the outcome in experiment [2], in [3], in experiment [5], in experiment [6], in [7] and in experiment [8] was inactive. The compound was classed as inactive in experiment [10], in [11], in [12], in experiment [13], in [14] and in experiment [15]. For the same compound, the result in experiment [19], in experiment [16] and in experiment [17] was inactive.
